# Test results: article PMC7862700, “An all-to-all approach to the identification of sequence-specific readers for epigenetic DNA modifications on cytosine”
# Experiments:
# Experiment in all cases: DAPPL (digital affinity profiling via proximity ligation, sequencing); 10 mM Tris-HCl pH 7.5, 50 mM NaCl, 1 mM DTT, 4% glycerol, room temperature, 30 min; GST-TFs on glutathione beads, 16-mer random dsDNA library, 0.1% formaldehyde crosslink after washing; high values mean tight binding
# FLI1 = target: T1, FLI1 (Homo sapiens, UniProt Q01543 1-452); conditions: protein: recombinant; tags: N-terminal GST; dsDNA, one strand shown
# T1 sequence: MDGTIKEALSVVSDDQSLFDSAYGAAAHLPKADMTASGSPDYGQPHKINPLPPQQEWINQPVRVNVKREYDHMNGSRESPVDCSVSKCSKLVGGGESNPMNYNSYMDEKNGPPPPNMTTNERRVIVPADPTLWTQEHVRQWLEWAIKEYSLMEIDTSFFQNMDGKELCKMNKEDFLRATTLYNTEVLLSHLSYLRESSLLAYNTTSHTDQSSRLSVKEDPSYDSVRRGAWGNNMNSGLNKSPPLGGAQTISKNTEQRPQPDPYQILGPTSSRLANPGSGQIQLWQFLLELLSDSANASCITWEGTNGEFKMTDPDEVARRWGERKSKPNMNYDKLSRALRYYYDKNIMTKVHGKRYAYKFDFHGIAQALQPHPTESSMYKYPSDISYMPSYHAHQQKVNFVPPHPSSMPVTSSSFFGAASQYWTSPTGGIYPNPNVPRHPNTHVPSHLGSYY
# Procedure, shortened: (§1)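 Binding signal is defined as a hexamer's read frequency for one factor over its frequency for the tag-only sample. To obtain reads, GST-fused human transcription factors were expressed in yeast, captured on glutathione beads, barcoded with DNA and pooled with that sample. Pools met 200 nmole of a 16-mer random double-stranded DNA library in Tris/NaCl/DTT/glycerol buffer for 30 min at room temperature before washing, 0.1% formaldehyde crosslinking, proximity ligation (BsaI/T4 ligase, 1 h, 37 °C), PCR and Illumina NextSeq500 sequencing.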
# ELK1 = target: T2, ELK1 (Homo sapiens, UniProt P19419 1-428); conditions: protein: recombinant; tags: N-terminal GST; dsDNA, one strand shown
# T2 sequence: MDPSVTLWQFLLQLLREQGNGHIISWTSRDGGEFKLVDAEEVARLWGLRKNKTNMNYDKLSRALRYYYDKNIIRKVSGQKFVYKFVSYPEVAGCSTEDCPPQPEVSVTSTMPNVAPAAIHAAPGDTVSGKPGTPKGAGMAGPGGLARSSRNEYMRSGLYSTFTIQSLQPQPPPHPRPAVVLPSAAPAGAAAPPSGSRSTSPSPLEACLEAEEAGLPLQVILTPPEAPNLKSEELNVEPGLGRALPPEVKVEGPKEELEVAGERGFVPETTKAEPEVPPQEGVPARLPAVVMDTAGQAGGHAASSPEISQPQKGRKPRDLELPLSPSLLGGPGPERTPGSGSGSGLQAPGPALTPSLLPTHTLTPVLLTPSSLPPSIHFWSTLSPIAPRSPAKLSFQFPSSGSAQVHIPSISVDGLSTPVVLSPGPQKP
# Procedure, shortened: as §1
# GABPA = target: T3, GABPA (Homo sapiens, UniProt Q06546 1-454); conditions: protein: recombinant; tags: N-terminal GST; dsDNA, one strand shown
# T3 sequence: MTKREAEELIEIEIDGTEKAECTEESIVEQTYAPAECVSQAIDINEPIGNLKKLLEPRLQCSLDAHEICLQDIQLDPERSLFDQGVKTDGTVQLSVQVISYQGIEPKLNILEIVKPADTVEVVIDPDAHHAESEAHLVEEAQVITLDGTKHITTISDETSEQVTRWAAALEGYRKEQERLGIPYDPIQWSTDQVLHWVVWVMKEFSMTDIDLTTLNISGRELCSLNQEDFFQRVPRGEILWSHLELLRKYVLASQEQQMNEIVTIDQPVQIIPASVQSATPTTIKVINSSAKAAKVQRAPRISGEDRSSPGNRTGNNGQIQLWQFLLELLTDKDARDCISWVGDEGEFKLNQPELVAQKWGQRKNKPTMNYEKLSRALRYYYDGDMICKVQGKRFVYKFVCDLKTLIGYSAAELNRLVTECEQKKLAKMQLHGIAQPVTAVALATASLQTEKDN
# Procedure, shortened: as §1
# ERG = target: T4, ERG (Homo sapiens, UniProt P11308 1-479); conditions: protein: recombinant; tags: N-terminal GST; dsDNA, one strand shown
# T4 sequence: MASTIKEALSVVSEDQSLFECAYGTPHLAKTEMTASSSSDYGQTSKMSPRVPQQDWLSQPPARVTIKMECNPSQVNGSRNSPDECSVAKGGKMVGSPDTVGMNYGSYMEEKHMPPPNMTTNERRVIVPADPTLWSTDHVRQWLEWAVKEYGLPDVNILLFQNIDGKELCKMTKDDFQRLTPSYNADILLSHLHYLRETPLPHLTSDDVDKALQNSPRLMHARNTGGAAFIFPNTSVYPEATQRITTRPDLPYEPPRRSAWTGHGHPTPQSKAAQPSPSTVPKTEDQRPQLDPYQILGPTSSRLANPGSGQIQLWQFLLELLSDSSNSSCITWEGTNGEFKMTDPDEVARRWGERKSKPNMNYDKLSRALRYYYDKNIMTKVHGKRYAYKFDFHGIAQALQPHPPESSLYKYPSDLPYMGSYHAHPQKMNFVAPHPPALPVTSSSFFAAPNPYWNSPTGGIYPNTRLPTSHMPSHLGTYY
# Procedure, shortened: as §1
# ELF1 = ELF1 (Homo sapiens, UniProt P32519 1-619); conditions: protein: recombinant; tags: N-terminal GST; dsDNA, one strand shown
# Procedure, shortened: as §1
# EHF = target: T5, EHF (Homo sapiens, UniProt Q9NZC4 1-300); conditions: protein: recombinant; tags: N-terminal GST; dsDNA, one strand shown
# T5 sequence: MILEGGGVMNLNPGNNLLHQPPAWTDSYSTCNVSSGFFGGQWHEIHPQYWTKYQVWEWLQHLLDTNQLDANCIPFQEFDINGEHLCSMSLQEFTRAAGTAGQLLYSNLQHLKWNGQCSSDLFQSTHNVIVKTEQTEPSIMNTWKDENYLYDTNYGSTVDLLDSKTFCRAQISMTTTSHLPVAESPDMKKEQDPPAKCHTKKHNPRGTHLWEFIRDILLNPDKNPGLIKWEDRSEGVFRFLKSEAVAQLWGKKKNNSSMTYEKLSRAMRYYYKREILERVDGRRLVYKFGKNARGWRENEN
# Procedure, shortened: as §1
# SPI1 = SPI1 (Homo sapiens, UniProt P17947 1-270); conditions: protein: recombinant; tags: N-terminal GST; dsDNA, one strand shown
# Procedure, shortened: as §1
# SPIB = SPIB (Homo sapiens, UniProt Q01892 1-262); conditions: protein: recombinant; tags: N-terminal GST; dsDNA, one strand shown
# Procedure, shortened: as §1
# ELK3 = target: T6, ELK3 (Homo sapiens, UniProt P41970 1-407); conditions: protein: recombinant; tags: N-terminal GST; dsDNA, one strand shown
# T6 sequence: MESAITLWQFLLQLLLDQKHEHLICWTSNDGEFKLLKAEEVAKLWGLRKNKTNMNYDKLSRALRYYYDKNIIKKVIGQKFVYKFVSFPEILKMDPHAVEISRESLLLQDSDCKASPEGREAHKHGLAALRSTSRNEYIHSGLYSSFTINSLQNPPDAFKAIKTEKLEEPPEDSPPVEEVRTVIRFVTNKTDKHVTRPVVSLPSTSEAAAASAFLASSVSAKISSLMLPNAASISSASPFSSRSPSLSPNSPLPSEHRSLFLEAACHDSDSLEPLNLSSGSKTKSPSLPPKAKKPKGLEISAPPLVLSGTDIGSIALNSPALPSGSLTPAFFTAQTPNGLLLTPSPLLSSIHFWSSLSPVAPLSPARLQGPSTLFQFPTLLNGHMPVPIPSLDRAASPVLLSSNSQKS
# Procedure, shortened: as §1
# FEV = target: T7, FEV (Homo sapiens, UniProt Q99581 1-238); conditions: protein: recombinant; tags: N-terminal GST; dsDNA, one strand shown
# T7 sequence: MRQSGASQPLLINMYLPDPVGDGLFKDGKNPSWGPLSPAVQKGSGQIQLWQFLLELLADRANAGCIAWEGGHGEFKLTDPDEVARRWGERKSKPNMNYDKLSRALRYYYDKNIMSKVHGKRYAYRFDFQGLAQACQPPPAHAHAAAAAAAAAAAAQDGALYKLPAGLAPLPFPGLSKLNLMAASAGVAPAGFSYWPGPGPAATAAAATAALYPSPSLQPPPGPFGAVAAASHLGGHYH
# Procedure, shortened: as §1
# ETV5 = ETV5 (Homo sapiens, UniProt P41161 1-510); conditions: protein: recombinant; tags: N-terminal GST; dsDNA, one strand shown
# Procedure, shortened: as §1
# HSF1 = HSF1 (Homo sapiens, UniProt Q00613 1-529); conditions: protein: recombinant; tags: N-terminal GST; chain copies: 3; dsDNA, one strand shown
# Procedure, shortened: as §1
# SPIC = target: T8, SPIC (Homo sapiens, UniProt Q8N5J4 1-248); conditions: protein: recombinant; tags: N-terminal GST; dsDNA, one strand shown
# T8 sequence: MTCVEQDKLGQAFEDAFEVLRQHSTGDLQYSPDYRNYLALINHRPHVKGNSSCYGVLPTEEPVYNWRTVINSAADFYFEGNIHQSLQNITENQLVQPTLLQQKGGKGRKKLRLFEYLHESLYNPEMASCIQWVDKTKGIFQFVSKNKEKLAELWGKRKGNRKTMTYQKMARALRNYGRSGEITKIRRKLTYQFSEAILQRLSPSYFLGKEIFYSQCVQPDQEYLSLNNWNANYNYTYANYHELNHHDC
# Procedure, shortened: as §1
# ELF4 = ELF4 (Homo sapiens, UniProt Q99607 1-663); conditions: protein: recombinant; tags: N-terminal GST; dsDNA, one strand shown
# Procedure, shortened: as §1
# ELK4 = target: T9, ELK4 (Homo sapiens, UniProt P28324-2 1-405); conditions: protein: recombinant; tags: N-terminal GST; dsDNA, one strand shown
# T9 sequence: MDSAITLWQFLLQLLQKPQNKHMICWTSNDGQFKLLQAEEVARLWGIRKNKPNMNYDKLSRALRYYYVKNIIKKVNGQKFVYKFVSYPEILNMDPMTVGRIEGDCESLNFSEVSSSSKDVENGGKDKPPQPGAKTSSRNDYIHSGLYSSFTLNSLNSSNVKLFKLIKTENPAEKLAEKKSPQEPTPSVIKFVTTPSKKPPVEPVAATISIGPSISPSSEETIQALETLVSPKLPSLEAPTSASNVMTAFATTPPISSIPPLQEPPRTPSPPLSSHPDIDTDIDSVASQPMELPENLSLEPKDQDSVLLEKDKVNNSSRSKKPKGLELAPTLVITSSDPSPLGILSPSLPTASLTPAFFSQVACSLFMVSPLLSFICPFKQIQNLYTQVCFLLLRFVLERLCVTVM
# Procedure, shortened: as §1
# ETV2 = target: T10, ETV2 (Homo sapiens, UniProt O00321 1-342); conditions: protein: recombinant; tags: N-terminal GST; dsDNA, one strand shown
# T10 sequence: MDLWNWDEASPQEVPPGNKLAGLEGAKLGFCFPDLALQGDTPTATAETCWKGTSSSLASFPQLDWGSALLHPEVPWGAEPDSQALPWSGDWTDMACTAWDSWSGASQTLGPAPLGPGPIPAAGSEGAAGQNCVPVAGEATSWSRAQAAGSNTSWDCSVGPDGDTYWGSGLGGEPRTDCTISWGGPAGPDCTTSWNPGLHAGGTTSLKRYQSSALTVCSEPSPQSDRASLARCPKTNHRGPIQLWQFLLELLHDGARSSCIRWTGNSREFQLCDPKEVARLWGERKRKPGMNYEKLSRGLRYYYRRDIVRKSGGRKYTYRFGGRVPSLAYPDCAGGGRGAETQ
# Procedure, shortened: as §1
# ELF3 = target: T11, ELF3 (Homo sapiens, UniProt P78545 1-371); conditions: protein: recombinant; tags: N-terminal GST; dsDNA, one strand shown
# T11 sequence: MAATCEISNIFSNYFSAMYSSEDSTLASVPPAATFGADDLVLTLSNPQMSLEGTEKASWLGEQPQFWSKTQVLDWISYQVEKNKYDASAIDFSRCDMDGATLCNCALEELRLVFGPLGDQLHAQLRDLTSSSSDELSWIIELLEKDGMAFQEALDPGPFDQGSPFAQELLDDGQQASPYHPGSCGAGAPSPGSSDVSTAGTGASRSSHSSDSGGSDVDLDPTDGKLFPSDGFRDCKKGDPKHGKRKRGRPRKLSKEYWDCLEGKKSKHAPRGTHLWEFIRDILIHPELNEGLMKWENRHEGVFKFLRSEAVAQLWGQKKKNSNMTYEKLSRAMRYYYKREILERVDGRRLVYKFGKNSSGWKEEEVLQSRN
# Procedure, shortened: as §1
# CRX = CRX (Homo sapiens, UniProt O43186 1-299); conditions: protein: recombinant; tags: N-terminal GST; dsDNA, one strand shown
# Procedure, shortened: as §1
# ETV1 = ETV1 (Homo sapiens, UniProt P50549 1-477); conditions: protein: recombinant; tags: N-terminal GST; dsDNA, one strand shown
# Procedure, shortened: as §1
# Chain of ETV1 (P50549 whole entry): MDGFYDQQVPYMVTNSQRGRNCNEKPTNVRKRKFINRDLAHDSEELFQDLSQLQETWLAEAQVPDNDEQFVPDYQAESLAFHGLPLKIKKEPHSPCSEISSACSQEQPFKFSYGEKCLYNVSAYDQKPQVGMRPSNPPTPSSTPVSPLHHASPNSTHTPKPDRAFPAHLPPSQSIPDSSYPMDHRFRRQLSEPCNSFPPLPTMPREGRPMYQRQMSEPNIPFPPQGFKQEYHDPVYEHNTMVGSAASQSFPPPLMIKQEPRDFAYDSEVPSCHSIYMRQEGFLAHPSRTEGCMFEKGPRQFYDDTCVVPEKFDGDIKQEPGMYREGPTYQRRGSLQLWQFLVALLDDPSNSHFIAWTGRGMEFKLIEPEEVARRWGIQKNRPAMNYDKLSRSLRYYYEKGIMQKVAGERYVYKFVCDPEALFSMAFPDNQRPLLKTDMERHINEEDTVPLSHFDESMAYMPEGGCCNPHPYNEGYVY
# Chain of ETV5 (P41161 whole entry): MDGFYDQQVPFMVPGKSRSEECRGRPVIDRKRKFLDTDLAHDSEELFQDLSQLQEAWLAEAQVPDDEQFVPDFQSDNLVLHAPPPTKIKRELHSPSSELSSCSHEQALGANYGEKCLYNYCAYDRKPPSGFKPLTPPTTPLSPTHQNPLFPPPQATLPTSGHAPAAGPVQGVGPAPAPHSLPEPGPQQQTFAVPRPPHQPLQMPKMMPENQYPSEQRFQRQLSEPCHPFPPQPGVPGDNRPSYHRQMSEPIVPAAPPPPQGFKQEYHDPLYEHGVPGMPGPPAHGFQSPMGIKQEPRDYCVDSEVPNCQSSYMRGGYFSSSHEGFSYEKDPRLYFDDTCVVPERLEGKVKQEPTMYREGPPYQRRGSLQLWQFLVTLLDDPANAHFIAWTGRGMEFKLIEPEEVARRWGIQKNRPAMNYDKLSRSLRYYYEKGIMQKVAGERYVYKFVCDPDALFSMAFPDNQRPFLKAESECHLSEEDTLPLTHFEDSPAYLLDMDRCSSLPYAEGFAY
# Chain of CRX (O43186 whole entry): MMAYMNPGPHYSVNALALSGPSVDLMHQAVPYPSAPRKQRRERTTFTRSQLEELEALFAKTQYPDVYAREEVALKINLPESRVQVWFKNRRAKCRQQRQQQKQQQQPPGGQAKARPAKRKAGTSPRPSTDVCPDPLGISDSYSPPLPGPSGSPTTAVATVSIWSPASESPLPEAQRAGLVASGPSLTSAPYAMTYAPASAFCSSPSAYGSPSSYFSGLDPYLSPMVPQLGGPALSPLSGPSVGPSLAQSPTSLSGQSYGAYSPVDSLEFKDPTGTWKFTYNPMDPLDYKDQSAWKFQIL
# Chain of HSF1 (Q00613 whole entry): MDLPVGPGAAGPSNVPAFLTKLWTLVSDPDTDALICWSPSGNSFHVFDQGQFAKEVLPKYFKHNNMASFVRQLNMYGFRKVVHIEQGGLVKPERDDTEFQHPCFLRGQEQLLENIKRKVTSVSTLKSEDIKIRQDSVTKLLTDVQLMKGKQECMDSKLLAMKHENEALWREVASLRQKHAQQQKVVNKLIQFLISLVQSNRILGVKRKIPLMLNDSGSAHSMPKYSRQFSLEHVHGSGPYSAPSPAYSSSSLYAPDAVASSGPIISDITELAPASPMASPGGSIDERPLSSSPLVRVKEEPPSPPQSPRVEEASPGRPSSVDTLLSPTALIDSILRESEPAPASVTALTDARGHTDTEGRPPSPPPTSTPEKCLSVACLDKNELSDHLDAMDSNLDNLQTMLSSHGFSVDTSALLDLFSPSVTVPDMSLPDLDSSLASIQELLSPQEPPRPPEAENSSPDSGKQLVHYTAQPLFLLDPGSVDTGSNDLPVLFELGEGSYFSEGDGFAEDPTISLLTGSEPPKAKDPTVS
# Chain of ELF1 (P32519 whole entry): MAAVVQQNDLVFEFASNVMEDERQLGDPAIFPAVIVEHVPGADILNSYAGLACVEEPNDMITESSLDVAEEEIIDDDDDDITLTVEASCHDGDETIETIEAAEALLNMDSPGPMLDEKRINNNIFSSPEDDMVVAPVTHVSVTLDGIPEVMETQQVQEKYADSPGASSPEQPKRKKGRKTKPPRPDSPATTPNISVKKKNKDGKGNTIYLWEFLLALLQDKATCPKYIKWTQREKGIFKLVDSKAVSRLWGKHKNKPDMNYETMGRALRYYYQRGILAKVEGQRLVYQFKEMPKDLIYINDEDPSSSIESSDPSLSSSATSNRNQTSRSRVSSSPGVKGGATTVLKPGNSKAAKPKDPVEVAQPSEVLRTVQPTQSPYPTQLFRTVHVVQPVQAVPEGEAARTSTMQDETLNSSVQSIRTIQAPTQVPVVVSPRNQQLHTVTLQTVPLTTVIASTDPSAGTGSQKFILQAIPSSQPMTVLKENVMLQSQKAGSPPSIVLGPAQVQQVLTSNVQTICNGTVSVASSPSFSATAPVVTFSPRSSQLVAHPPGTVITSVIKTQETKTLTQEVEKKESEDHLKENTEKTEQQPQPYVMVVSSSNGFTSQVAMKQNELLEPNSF
# Chain of ELF4 (Q99607 whole entry): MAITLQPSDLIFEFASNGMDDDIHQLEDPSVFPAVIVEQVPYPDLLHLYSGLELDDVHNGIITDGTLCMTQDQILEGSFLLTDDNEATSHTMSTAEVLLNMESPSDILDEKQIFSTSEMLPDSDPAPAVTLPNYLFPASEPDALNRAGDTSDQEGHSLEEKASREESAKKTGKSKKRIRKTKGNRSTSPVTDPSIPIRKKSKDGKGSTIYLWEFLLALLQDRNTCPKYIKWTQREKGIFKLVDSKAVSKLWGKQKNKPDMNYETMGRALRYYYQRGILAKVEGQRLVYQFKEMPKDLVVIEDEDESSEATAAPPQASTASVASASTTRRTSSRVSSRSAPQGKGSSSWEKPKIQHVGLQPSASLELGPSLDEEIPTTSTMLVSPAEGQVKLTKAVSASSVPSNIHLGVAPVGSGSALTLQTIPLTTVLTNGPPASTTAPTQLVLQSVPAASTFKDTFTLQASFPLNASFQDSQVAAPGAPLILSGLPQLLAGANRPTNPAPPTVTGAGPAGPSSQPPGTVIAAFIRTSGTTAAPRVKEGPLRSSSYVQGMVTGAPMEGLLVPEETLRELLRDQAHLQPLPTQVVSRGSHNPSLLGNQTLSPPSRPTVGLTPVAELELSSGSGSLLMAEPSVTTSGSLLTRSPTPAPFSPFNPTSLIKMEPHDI
# Chain of SPIB (Q01892 whole entry): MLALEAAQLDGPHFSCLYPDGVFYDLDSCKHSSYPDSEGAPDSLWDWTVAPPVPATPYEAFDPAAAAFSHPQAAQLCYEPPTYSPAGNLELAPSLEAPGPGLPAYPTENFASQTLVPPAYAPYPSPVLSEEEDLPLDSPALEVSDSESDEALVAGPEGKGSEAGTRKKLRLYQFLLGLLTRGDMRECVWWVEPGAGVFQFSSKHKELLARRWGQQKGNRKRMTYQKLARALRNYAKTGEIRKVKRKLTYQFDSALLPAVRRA
sequence,measurement,setting,value
TTTACA,binding signal,FLI1,"1.18 fold enrichment (6-mer frequency, TF over GST control)"
same,binding signal,ELK1,"1.19 fold enrichment (6-mer frequency, TF over GST control)"
same,binding signal,GABPA,"1.25 fold enrichment (6-mer frequency, TF over GST control)"
same,binding signal,ERG,"1.23 fold enrichment (6-mer frequency, TF over GST control)"
same,binding signal,ELF1,"1.31 fold enrichment (6-mer frequency, TF over GST control)"
same,binding signal,EHF,"1.31 fold enrichment (6-mer frequency, TF over GST control)"
same,binding signal,SPI1,"1.22 fold enrichment (6-mer frequency, TF over GST control)"
same,binding signal,SPIB,"1.24 fold enrichment (6-mer frequency, TF over GST control)"
same,binding signal,ELK3,"1.25 fold enrichment (6-mer frequency, TF over GST control)"
same,binding signal,FEV,"1.2 fold enrichment (6-mer frequency, TF over GST control)"
same,binding signal,ETV5,"1.19 fold enrichment (6-mer frequency, TF over GST control)"
same,binding signal,HSF1,"1.32 fold enrichment (6-mer frequency, TF over GST control)"
same,binding signal,SPIC,"1.19 fold enrichment (6-mer frequency, TF over GST control)"
same,binding signal,ELF4,"1.26 fold enrichment (6-mer frequency, TF over GST control)"
same,binding signal,ELK4,"1.32 fold enrichment (6-mer frequency, TF over GST control)"
same,binding signal,ETV2,"1.26 fold enrichment (6-mer frequency, TF over GST control)"
same,binding signal,ELF3,"1.4 fold enrichment (6-mer frequency, TF over GST control)"
same,binding signal,CRX,"1.55 fold enrichment (6-mer frequency, TF over GST control)"
same,binding signal,ETV1,"1.3 fold enrichment (6-mer frequency, TF over GST control)"
